Pol iota inh: qHTS for Inhibitors of Polymerase Iota; DNA polymerase iota (Homo sapiens), Q9UNA4; Pol iota fluorescent replication assay, 10 min; Potency, µM (series often up to 115 µM), actives largely listed as inhibitors; hit rate 1% among 390,000; AID 588590, 2011
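Pol iota at 10 nM preincubated 15 min with compounds at room temperature; reaction started with fluorescent substrate, 50 nM final. Fluorescence read kinetically at 0 and 10 min; buffer-only wells as negative control.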
POLB inh: qHTS Assay for Inhibitors of DNA Polymerase Beta; P06746; Pol beta primer extension/strand displacement, fluorescence kinetic; Potency, µM (titrated, usually from 114 µM), most hits filed as inhibitors; hit rate 1.3% among 340,000; AID 485314, 2010
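Pol beta (10 nM) was preincubated with compound for 15 min at room temperature. The reaction was then started with 50 nM substrate and read immediately and after a further 10 min at room temperature.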
L3MBTL1 inh: qHTS Assay for the Inhibitors of L3MBTL1; Lethal(3)malignant brain tumor-like protein 1 (Homo sapiens), Q9Y468; AlphaScreen L3MBTL1–H3K9me1 peptide binding; Potency, µM (doses to about 57.1 µM), usual class: inhibitors; hit rate 0.66% among 230,000; note: nearly all actives have a fitted effect of over 60% in size
Target sequence (Q9Y468 whole entry, looked up): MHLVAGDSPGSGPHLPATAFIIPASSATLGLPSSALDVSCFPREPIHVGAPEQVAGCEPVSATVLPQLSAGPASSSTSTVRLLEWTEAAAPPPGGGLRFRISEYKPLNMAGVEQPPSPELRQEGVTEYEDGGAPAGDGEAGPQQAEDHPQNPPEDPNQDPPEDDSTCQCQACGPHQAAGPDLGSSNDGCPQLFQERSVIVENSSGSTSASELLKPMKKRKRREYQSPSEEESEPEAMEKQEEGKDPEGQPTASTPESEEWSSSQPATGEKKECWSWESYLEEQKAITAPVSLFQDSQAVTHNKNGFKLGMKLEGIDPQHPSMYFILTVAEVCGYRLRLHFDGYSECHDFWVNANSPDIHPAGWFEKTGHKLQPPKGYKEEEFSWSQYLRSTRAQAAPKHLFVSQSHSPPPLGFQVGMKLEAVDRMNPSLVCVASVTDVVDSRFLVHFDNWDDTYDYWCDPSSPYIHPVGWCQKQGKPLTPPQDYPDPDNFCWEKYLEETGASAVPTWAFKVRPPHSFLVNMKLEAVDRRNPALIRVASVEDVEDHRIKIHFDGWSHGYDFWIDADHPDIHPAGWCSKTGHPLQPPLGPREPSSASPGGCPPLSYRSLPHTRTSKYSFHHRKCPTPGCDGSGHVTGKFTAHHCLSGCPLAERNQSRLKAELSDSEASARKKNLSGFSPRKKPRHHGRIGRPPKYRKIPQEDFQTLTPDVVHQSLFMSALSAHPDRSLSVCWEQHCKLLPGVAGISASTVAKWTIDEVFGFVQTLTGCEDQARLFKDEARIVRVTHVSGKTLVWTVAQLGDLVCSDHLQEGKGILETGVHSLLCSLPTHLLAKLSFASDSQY
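AlphaScreen proximity signal between nickel-chelate acceptor and streptavidin donor beads (final 10 ug/mL) reports binding of 50 nM L3MBTL1 to 75 nM biotin-H3 K9me1 peptide; complex incubated with compounds 30 min at room temperature; cefsulodin titration as control.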
APE1 inh: qHTS Assay for Inhibitors of the Human Apurinic/apyrimidinic Endonuclease 1 (APE1); recombinant APE1, TAMRA/BHQ-2 abasic DNA cleavage fluorescence; DNA repair nuclease/redox regulator APEX1 (Homo sapiens), P27695; hit rate 0.35% among 350,000; Potency, µM (series often up to 65.8 µM), hits mostly inhibitors; note: nearly all actives have a fitted effect of over 55% in size
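0.75 nM APE1 + cpd, 15 min RT; start w/ 50 nM TAMRA/BHQ-2 THF-abasic dsDNA; kinetic fluor 525/598 nm ×3 reads @60 s; Δ(read3−read1); normalized to DMSO and NSC13755 control wells.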
Pol eta inh-1: qHTS for Inhibitors of Polymerase Eta; DNA polymerase eta (Homo sapiens), Q9Y253; recombinant Pol eta, fluorescent DNA replication assay; Potency, µM (titrated, usually from 114 µM), most hits filed as inhibitors; hit rate 1.2% among 390,000
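Pol eta at 10 nM preincubated with compounds 15 min at room temperature; reaction started with fluorescent substrate (50 nM final) and read kinetically at 0 and 10 min.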
Pol kappa inh-1: qHTS for Inhibitors of Polymerase Kappa; DNA polymerase kappa (Homo sapiens), Q9UBT6; hit rate 0.53% among 400,000; Potency, µM (titrated, usually from 107 µM), most hits filed as inhibitors; purified Pol kappa, fluorescent DNA synthesis assay, 10 min
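Inhibition of 10 nM Pol kappa is measured by a fluorescent read-out at 0 and 10 min following addition of 50 nM substrate (final), with a 15-min room-temperature compound preincubation.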
PGK validate: qHTS for inhibitors of Phosphogylcerate Kinase: Hit Validation Screen | shares compounds with Pol kappa inh-1 | TbPGK coupled GAPDH assay, Kinase-Glo luminescence | Potency, µM (top dose mostly 57.5 µM), actives largely listed as inhibitors | hit rate 79% among 500 | AID 686980, 2013; note: nearly all actives have a fitted effect of over 65% in size
Pol iota confirm: qHTS for Inhibitors of Polymerase Iota: Confirmatory Assay for Cherry-picked Compounds. shares compounds with Pol kappa inh-1. Potency, µM, hits mostly inhibitors. hit rate 77% among 1,500. Pol iota primer extension, TAMRA/BHQ fluorescence
GALK confirm: Confirmation Assay for Inhibitors of Human Galactokinase (GALK); Potency, µM (top dose mostly 115 µM), hits mostly inhibitors; purified GALK, Kinase-Glo ATP depletion luminescence; shares compounds with Pol eta inh-1; AID 2015, 2009; hit rate 70% among 150
Redox cycling: Confirmatory Assay for Inhibitors of Human Galactokinase (GALK): Phenol-HRP redox assay counterscreen; shares compounds with Pol eta inh-1; Phenol red-HRP H2O2 redox cycling, absorbance 600 nm; Potency, µM (highest dose often 115 µM), most hits filed as inhibitors; hit rate 40% among 150; AID 2035, 2009
HEK293 tox: Secondary Assay for Inhibitors of Human Galactokinase (GALK): HEK-293 Cell Viability Assay. shares compounds with Pol eta inh-1. HEK-293 viability, ATP luminescence (CellTiter-Glo), 24/48 h. Potency, µM (series often up to 46.1 µM), usual class: inhibitors. hit rate 10% among 170. AID 2547, 2010
Pol kappa inh-2: qHTS for Inhibitors of Polymerase Kappa: Confirmatory Assay for Cherry-picked Compounds; shares compounds with Pol eta inh-1; purified Pol-kappa, fluorescent strand-displacement substrate; Potency, µM, most hits filed as inhibitors; hit rate 76% among 920; AID 720501, 2013
Pol eta inh-2: qHTS for Inhibitors of Polymerase Eta: Confirmatory Assay for Cherry-picked Compounds; shares compounds with Pol eta inh-1; Pol eta primer extension, TAMRA/BHQ fluorescence, 10 min; Potency, µM, most hits filed as inhibitors; hit rate 64% among 2,600; AID 720502, 2013
Large screens that a line does not name were inactive (follow-up assays come after a bar, where shown). In the library only some 2.5% were active in any assay of this set; here they are far more common. Calls come from the whole dose curve; as a rule, active = well fitted curve in the direction sought with a large enough effect; inconclusive = small, poorly fitted or top-dose-only effect, or another doubt; inactive = no such curve, though single readings can be large; an effect the other way counts as inactive or inconclusive.

O=C(O)Cc1ccc(N=Nc2c(O)c(C(=O)O)cc3ccccc23)cc1	Pol iota inh 7.9µM, POLB inh 32µM, L3MBTL1 inh 25µM, APE1 inh inconclusive, Pol eta inh-1 7.1µM, Pol kappa inh-1 inconclusive | Pol iota confirm 21 | Pol eta inh-2 21
Fc1ccc(/C=C/c2nccc3ccccc23)cc1	none (no result: POLB inh, L3MBTL1 inh, APE1 inh, Pol eta inh-1)
COc1cccc(/C=N/NC(=O)c2cc3cc([N+](=O)[O-])ccc3s2)c1O	Pol iota inh 14µM, POLB inh 3.5µM, L3MBTL1 inh inconclusive, APE1 inh 2µM, Pol eta inh-1 3.5µM | PGK validate 2.9µM | Pol eta inh-2 48
O=C1COc2ccc(C(=O)COC(=O)c3ccc4ccccc4n3)cc2N1	Pol iota inh inconclusive, POLB inh inconclusive, Pol eta inh-1 inconclusive | Pol iota confirm 47 | Pol eta inh-2 inconclusive
COC(=O)c1ccccc1NC(=O)C1(c2cccs2)CCOCC1	Pol eta inh-1 inconclusive (no result: L3MBTL1 inh, APE1 inh)
O=C(Nc1ccc(S(=O)(=O)Nc2nccs2)cc1)c1nn(-c2ccccc2)ccc1=O	POLB inh inconclusive, APE1 inh inconclusive, Pol eta inh-1 6.3µM (no result: L3MBTL1 inh) | Pol iota confirm 21 | Pol kappa inh-2 12 | Pol eta inh-2 24
CC1(C)C=C2C(=NN(c3ccccc3)C(N)=C2C#N)CO1	Pol iota inh 14µM, Pol eta inh-1 18µM | Pol iota confirm inconclusive | GALK confirm 27µM | Redox cycling 12µM | HEK293 tox inactive
O=C1NC(=Nc2ccccc2)S/C1=C\C=C\c1ccco1	Pol iota inh 11µM, POLB inh 2.5µM, L3MBTL1 inh 3.2µM, Pol eta inh-1 10µM, Pol kappa inh-1 20µM | Pol iota confirm 38 | Pol eta inh-2 27
CC1(C)CC(=O)C2=C(C1)NC(Nc1nc3ccccc3o1)=NC2c1cccnc1 (stereo not drawn)	none (no result: POLB inh, L3MBTL1 inh, APE1 inh, Pol eta inh-1) | HEK293 tox inactive
Cc1nc2c(c(=O)n1CCC1=CCCCC1)c1nc3ccccc3nc1n2/N=C/c1ccco1	Pol iota inh inconclusive, POLB inh 10µM, L3MBTL1 inh inconclusive, APE1 inh inconclusive, Pol eta inh-1 inconclusive, Pol kappa inh-1 inconclusive | Pol iota confirm 67 | Pol eta inh-2 76
CCOc1ccc(CC(=O)Nc2c3c(nn2C(C)(C)C)CS(=O)(=O)C3)cc1	none (no result: L3MBTL1 inh)
Cc1sc2cc3c(c(C(=O)c4ccccc4)[n+]2c1C)-c1cccc2cccc-3c12	POLB inh inconclusive, Pol eta inh-1 inconclusive
COc1ccc(O)c(/C=N/NC(=O)c2c(C)nnn2-c2nonc2N)c1	Pol iota inh inconclusive, POLB inh 4.5µM, Pol eta inh-1 inconclusive, Pol kappa inh-1 inconclusive (no result: L3MBTL1 inh) | Pol iota confirm 75 | Pol kappa inh-2 inconclusive
O=C(O)CC(C(=O)O)N1C(=O)/C(=C/C=C/c2ccco2)SC1=S (stereo not drawn)	Pol iota inh 1.6µM, POLB inh 0.79µM, L3MBTL1 inh 1.1µM, APE1 inh 1µM, Pol eta inh-1 0.89µM | PGK validate 2.9µM | Pol iota confirm 5.3 | Pol eta inh-2 3
Cc1ccc(C2N=C(Nc3nc4ccccc4o3)NC3=C2C(=O)CC(C)(C)C3)cc1 (stereo not drawn)	none (no result: POLB inh, L3MBTL1 inh, APE1 inh, Pol eta inh-1) | HEK293 tox inactive
O=C(NN1C(=O)/C(=C/C=C/c2ccco2)SC1=S)c1ccccc1O	Pol iota inh 1.3µM, POLB inh 1.1µM, L3MBTL1 inh 1.3µM, APE1 inh 2µM, Pol eta inh-1 1.1µM, Pol kappa inh-1 4µM | PGK validate 9.2µM | Pol iota confirm 2.7 | Pol eta inh-2 3.4
CCC(O)c1cc2c(cc1NC(=O)c1ccccc1F)OCCO2 (stereo not drawn)	none (no result: L3MBTL1 inh, APE1 inh)
Cc1ccc(C2C3=C(CC(C)(C)CC3=O)Nc3onc(C)c32)cc1 (stereo not drawn)	none (no result: L3MBTL1 inh)
CC1(C)CC(=O)C2=C(C1)NC(Nc1nc3ccccc3o1)=NC2c1cccc(O)c1 (stereo not drawn)	none (no result: POLB inh, L3MBTL1 inh, APE1 inh, Pol eta inh-1) | HEK293 tox inconclusive
CCCc1c(C)[nH]c2ccc(C(=O)O)cc2c1=S	Pol iota inh 6.3µM, POLB inh inconclusive, APE1 inh 22µM, Pol eta inh-1 3.2µM, Pol kappa inh-1 32µM (no result: L3MBTL1 inh) | Pol iota confirm 17 | Pol eta inh-2 5.4
COc1ccc(Oc2c(OC)cc(NCc3ccc(CN)cc3)c3ncccc23)cc1	Pol eta inh-1 3.2µM (no result: Pol iota inh, POLB inh, L3MBTL1 inh, APE1 inh, Pol kappa inh-1) | Pol iota confirm 7.5 | Pol kappa inh-2 3 | Pol eta inh-2 15
CCC/C=C/c1ccc(CN2C(CC(C)C)C(=O)N(Cc3cn(CC4CCCCC4)nn3)CCS2(=O)=O)cc1 (stereo not drawn)	none (no result: Pol iota inh, POLB inh, L3MBTL1 inh, APE1 inh, Pol kappa inh-1)
CCCCOc1ccc(C(=O)N(Cc2ccco2)Cc2ccco2)cc1	Pol iota inh inconclusive, POLB inh 22µM, Pol eta inh-1 32µM (no result: L3MBTL1 inh, APE1 inh) | Pol iota confirm 67 | Pol kappa inh-2 15 | Pol eta inh-2 54
COc1ccc(CCC(=O)O)c(O)c1	Pol iota inh inconclusive, POLB inh 40µM, APE1 inh 16µM, Pol eta inh-1 32µM, Pol kappa inh-1 71µM (no result: L3MBTL1 inh) | Pol iota confirm 75 | Pol eta inh-2 67

Screening data (PubChem BioAssay)
